The supplement of paper PMC10849652
Targets with a hit are over-represented here; the source holds about 7,900 in all. About 0.6% of all pairs of compound and target were hits.

Legend:
Assay in all cases: log2 fold change, soluble protein after heating vs DMSO (PISA); higher = thermal stabilisation; K562 cells, 10 uM, 30 min; active = over 0.2 and 3.5 SD of the protein, either way, in both replicates (recomputed)
erlotinib = compound: C#Cc1cccc(Nc2ncnc3cc(OCCOC)c(OCCOC)cc23)c1 [erlotinib]
Summary of the method: (§1)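 Aliquots of K562 cells (2×10^6 cells/mL) treated with 10 μM compound for 30 min were heated for 3 min over 48°C-58°C. After pooling and extraction in PBS with 0.5% NP-40 at 4°C, soluble protein from a 21,000xg, 90 min spin was quantified by TMTpro 16plex LC-MS/MS with channel sums equalised. Thermal stability is expressed against control samples, from duplicates, as a log2 fold change.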

[1] = compound: C/C(=N\NC(=O)C1=CC(=CC=C1)S(=O)(=O)N2CCOCC2)/C3=C(C=CC(=C3)Cl)O
Summary of the method: as §1

[2] = compound: C1=CC(=C(C=C1Cl)C2=NC3=NC=CN=C3C(=N2)NC4=CC=NC=C4)F
Summary of the method: as §1

[3] = compound: C1=CC(=CC=C1C2=NC3=C(N2)C=C(C=C3)C(=O)N)OC4=CC=C(C=C4)Cl
Summary of the method: as §1

[4] = compound: C1=CC2=C(C=CC(=C2)/C=C\3/C(=O)NC(=NCC4=CC=CS4)S3)N=C1
Summary of the method: as §1

[5] = compound: C1=CC2=NC=CN=C2C=C1/C=C/3\C(=O)NC(=O)S3
Summary of the method: as §1

[6] = compound: C1=CC=C(C=C1)C2=NC(=C(N2)C3=CC=NC=C3)C4=CC(=C(C=C4)Cl)O
Summary of the method: as §1

[7] = compound: C1=CC=C2C(=C1)C3=NNC4=CC=CC(=C43)C2=O
Summary of the method: as §1

[8] = compound: C1CCN(C1)C(=O)NC2=CC=CC(=C2)NC3=NC=C(C(=N3)NCCC4=CN=CN4)Br
Summary of the method: as §1

[9] = compound: C1CN(CCC1(CC2=CC=C(C=C2)Cl)N)C3=NC=NC4=C3C=CN4
Summary of the method: as §1

IRAK-1-4 Inhibitor I = compound: C1COCCN1CCN2C3=CC=CC=C3N=C2NC(=O)C4=CC(=CC=C4)[N+](=O)[O-] [IRAK-1-4 Inhibitor I]
Summary of the method: as §1

ibrutinib = compound: C=CC(=O)N1CCC[C@@H](n2nc(-c3ccc(Oc4ccccc4)cc3)c3c(N)ncnc32)C1 [ibrutinib]
Summary of the method: as §1

[10] = compound: CC(=O)c1cnc2ccc(-c3cc(Cl)c(O)c(Cl)c3)nc2c1N[C@H]1CC[C@H](CN(C)C)CC1
Summary of the method: as §1

ralimetinib = compound: CC(C)(C)Cn1c(N)nc2ccc(-c3[nH]c(C(C)(C)C)nc3-c3ccc(F)cc3)nc21 [ralimetinib]
Summary of the method: as §1

[11] = compound: CC(C)(O)CC(=O)NCCn1ccc2ncnc(Nc3ccc(Oc4cccc(C(F)(F)F)c4)c(Cl)c3)c21
Summary of the method: as §1

[12] = compound: CC(C)C1=C2N=C(C=C(N2N=C1)NCC3=CC=CC=C3)NCCCCCCN
Summary of the method: as §1

[13] = compound: CC(C)C[C@@H](C=O)NC(=O)[C@H](CC(C)C)NC(=O)[C@H](CC(C)C)NC(=O)OCc1ccccc1
Summary of the method: as §1

pinometostat = compound: CC(C)N(C[C@H]1O[C@@H](n2cnc3c(N)ncnc32)[C@H](O)[C@@H]1O)[C@H]1C[C@@H](CCc2nc3cc(C(C)(C)C)ccc3[nH]2)C1 [pinometostat]
Summary of the method: as §1

[14] = compound: CC1=C(C(CC(=O)N1)C2=CC=C(C=C2)C(F)(F)F)C(=O)NC3=C(C=C4C(=C3)C=NN4)F
Summary of the method: as §1

[15] = compound: CC1=C(C2=C(C=C1)C(=O)C3=CC=CC=C3N2CCCN)C
Summary of the method: as §1

Measured: log2 fold change

AP2B1 isoform 2 (UniProt P63010)
Sequence of UniProt P63010 (P63010 whole entry, looked up): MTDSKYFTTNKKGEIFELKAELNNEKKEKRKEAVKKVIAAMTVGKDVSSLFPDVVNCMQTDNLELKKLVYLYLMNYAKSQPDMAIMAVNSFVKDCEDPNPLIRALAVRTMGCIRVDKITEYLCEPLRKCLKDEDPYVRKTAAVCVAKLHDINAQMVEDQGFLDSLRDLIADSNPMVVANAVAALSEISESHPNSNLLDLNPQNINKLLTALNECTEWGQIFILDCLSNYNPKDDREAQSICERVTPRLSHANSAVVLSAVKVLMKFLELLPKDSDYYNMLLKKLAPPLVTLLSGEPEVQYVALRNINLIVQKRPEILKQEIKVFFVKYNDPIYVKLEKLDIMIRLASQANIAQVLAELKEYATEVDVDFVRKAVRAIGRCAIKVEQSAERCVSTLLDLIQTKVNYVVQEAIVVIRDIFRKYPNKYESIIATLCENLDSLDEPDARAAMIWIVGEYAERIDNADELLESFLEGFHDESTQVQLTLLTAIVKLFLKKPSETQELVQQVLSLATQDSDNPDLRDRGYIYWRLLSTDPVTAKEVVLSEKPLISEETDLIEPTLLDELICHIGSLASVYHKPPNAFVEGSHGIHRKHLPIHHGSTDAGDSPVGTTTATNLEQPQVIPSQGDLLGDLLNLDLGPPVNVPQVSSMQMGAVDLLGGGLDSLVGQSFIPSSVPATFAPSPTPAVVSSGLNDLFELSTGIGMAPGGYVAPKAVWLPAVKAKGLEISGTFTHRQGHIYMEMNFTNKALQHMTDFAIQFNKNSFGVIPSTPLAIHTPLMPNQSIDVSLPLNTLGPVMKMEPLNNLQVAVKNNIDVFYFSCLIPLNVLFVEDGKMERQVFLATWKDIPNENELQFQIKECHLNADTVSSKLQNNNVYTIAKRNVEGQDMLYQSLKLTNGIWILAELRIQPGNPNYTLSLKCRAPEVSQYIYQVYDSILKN
inactive: erlotinib -0.021 | [1] 0.017 | [2] -0.01 | [3] 0.003 | [4] 0.004 | [5] -0.009 | [6] -0.004 | [7] -0.158 | [9] -0.003 | IRAK-1-4 Inhibitor I -0.002 | ibrutinib 0.025 | [10] -0.034 | ralimetinib 0 | [11] 0.008 | [12] 0.029 | [13] 0.005 | pinometostat 0.011 | [14] 0.027 | [15] 0.035
active: [8] -0.225

ARMC8 (UniProt Q8IUR7)
inactive: erlotinib -0.079 | [1] -0.029 | [2] -0.029 | [3] 0.027 | [4] -0.047 | [5] 0.013 | [6] 0.051 | [7] -0.005 | [8] -0.002 | [9] -0.027 | IRAK-1-4 Inhibitor I -0.025 | ibrutinib -0.017 | [10] 0.036 | ralimetinib 0.084 | [11] -0.011 | [12] -0.01 | [13] -0.093 | pinometostat -0.021 | [14] -0.025 | [15] -0.07

AKAP8L (UniProt Q9ULX6)
Sequence of UniProt Q9ULX6 (Q9ULX6 whole entry, looked up): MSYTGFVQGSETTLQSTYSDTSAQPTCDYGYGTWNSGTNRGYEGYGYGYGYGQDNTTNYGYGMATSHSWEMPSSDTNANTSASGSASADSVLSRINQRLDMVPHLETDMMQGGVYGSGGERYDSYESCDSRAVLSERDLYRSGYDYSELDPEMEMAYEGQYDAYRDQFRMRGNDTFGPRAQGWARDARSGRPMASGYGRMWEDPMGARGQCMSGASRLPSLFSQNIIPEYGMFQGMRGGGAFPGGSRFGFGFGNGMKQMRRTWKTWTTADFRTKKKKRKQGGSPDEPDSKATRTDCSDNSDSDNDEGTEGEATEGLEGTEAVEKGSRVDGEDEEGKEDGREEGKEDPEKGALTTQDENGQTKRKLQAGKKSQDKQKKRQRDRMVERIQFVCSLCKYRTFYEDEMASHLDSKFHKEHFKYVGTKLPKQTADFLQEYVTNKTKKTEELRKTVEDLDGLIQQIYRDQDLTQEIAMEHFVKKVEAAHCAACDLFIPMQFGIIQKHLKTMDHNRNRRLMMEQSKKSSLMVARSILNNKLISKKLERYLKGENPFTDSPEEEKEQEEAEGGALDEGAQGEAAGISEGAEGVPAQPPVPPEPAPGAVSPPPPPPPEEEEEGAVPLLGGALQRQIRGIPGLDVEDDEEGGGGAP
inactive: erlotinib 0.001 | [1] 0.085 | [2] 0.074 | [3] 0.026 | [4] -0.006 | [5] -0.058 | [6] -0.054 | [7] -0.027 | [8] -0.053 | [9] 0.031 | IRAK-1-4 Inhibitor I -0.076 | ibrutinib -0.001 | [10] -0.128 | ralimetinib 0.091 | [11] -0.091 | [12] -0.299 | [13] 0.106 | pinometostat -0.018 | [14] 0.024 | [15] -0.34

ATP5IF1 (UniProt Q9UII2)
Sequence of UniProt Q9UII2 (Q9UII2 whole entry, looked up): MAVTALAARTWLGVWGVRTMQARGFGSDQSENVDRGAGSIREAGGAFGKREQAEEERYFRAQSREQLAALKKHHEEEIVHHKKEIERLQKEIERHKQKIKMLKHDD
inactive: erlotinib 0.001 | [1] -0.122 | [2] 0.032 | [3] -0.005 | [4] -0.104 | [5] 0.007 | [6] -0.051 | [7] 0.153 | [8] 0.053 | [9] 0.032 | IRAK-1-4 Inhibitor I 0.121 | ibrutinib 0.012 | [10] 0.018 | ralimetinib -0.1 | [11] 0.099 | [12] 0.056 | [13] -0.048 | pinometostat -0.06 | [14] 0.009 | [15] -0.006

BTAF1 (UniProt O14981)
inactive: erlotinib 0.04 | [1] 0.078 | [2] 0.072 | [3] 0.005 | [4] 0.048 | [5] -0.006 | [6] -0.038 | [7] -0.032 | [8] 0.011 | [9] 0.05 | IRAK-1-4 Inhibitor I 0.021 | ibrutinib 0.029 | [10] 0.022 | ralimetinib -0.043 | [11] -0.168 | [12] -0.131 | [13] 0.01 | pinometostat -0.011 | [14] 0.003 | [15] -0.087

ACSL4 (UniProt O60488)
active: [3] 0.727 | [7] 0.357 | [12] -0.443
inactive: erlotinib 0.16 | [1] 0.02 | [2] -0.021 | [4] 0.13 | [5] 0.024 | [6] 0.226 | [8] -0.058 | [9] -0.002 | IRAK-1-4 Inhibitor I -0.067 | ibrutinib 0.001 | [10] 0 | ralimetinib 0.049 | [11] -0.237 | [13] 0.038 | pinometostat 0.098 | [14] 0.019 | [15] 0

ACP1 isoform 2 (UniProt P24666)
Sequence of UniProt P24666 (P24666 whole entry, looked up): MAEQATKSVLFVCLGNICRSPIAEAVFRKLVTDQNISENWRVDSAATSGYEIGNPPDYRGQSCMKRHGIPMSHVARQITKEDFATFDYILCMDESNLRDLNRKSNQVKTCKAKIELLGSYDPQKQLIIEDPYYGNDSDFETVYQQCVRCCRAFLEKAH
inactive: erlotinib 0.072 | [1] 0.011 | [2] 0.038 | [3] 0.024 | [4] 0.029 | [5] -0.008 | [6] -0.018 | [7] 0 | [8] 0.004 | [9] -0.039 | IRAK-1-4 Inhibitor I -0.082 | ibrutinib -0.028 | [10] -0.013 | ralimetinib 0.009 | [12] -0.109 | [13] -0.039 | pinometostat 0.073 | [14] -0.061
active: [11] -0.264 | [15] -0.296

ATP7B (UniProt P35670)
inactive: erlotinib -0.005 | [1] 0.073 | [2] -0.037 | [3] 0.051 | [4] 0.119 | [5] 0.01 | [6] 0.077 | [7] -0.009 | [8] -0.075 | [9] -0.052 | IRAK-1-4 Inhibitor I -0.022 | ibrutinib -0.033 | [10] 0.077 | ralimetinib 0.043 | [11] 0.003 | [12] 0.011 | [13] 0.015 | pinometostat 0.056 | [14] -0.124 | [15] 0.061

ACACB (UniProt O00763)
active: [12] -0.515
inactive: erlotinib 0.048 | [1] -0.094 | [2] -0.212 | [3] -0.108 | [4] 0.07 | [5] -0.123 | [6] 0.132 | [7] -0.028 | [8] -0.059 | [9] -0.143 | IRAK-1-4 Inhibitor I -0.23 | ibrutinib 0.02 | [10] 0.108 | ralimetinib 0.216 | [11] 0 | [13] 0.066 | pinometostat 0.315 | [14] 0.11 | [15] 0.027

BUB1B isoform 3 (UniProt O60566)
Sequence of UniProt O60566 (O60566 whole entry, looked up): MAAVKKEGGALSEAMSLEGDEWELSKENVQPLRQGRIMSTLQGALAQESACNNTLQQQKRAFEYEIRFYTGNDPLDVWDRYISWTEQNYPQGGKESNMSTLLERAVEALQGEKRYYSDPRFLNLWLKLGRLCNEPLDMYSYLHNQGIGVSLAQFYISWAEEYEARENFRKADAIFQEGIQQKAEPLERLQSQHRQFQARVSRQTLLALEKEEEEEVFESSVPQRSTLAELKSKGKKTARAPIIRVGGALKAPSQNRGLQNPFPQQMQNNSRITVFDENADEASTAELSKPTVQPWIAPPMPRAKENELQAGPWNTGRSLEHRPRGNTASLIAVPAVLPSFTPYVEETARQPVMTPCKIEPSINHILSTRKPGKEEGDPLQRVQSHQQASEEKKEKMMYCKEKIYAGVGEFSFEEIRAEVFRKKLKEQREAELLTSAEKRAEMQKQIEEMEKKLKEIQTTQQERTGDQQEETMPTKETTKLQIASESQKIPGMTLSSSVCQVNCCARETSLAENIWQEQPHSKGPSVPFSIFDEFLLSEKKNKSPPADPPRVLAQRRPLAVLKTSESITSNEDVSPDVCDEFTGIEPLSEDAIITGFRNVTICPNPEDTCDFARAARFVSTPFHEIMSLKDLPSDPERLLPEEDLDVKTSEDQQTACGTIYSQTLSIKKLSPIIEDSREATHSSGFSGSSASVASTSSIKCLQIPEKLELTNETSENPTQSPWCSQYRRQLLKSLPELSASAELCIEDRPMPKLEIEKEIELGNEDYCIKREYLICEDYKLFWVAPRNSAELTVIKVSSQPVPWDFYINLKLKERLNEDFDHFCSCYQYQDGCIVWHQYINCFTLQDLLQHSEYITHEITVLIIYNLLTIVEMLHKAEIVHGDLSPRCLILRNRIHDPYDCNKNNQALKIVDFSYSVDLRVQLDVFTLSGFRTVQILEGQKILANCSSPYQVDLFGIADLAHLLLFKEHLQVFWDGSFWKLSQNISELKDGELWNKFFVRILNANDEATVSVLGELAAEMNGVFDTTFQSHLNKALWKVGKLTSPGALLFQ
inactive: erlotinib 0.019 | [1] 0.054 | [2] -0.049 | [3] -0.031 | [4] 0.157 | [5] 0.052 | [6] 0.037 | [7] -0.038 | [8] -0.031 | [9] -0.095 | IRAK-1-4 Inhibitor I -0.092 | ibrutinib -0.039 | [10] -0.023 | ralimetinib 0.106 | [11] -0.089 | [12] -0.098 | [13] 0.09 | pinometostat 0.11 | [14] -0.011 | [15] 0.017

BAIAP2 (UniProt Q9UQB8)
Sequence of UniProt Q9UQB8 (Q9UQB8 whole entry, looked up): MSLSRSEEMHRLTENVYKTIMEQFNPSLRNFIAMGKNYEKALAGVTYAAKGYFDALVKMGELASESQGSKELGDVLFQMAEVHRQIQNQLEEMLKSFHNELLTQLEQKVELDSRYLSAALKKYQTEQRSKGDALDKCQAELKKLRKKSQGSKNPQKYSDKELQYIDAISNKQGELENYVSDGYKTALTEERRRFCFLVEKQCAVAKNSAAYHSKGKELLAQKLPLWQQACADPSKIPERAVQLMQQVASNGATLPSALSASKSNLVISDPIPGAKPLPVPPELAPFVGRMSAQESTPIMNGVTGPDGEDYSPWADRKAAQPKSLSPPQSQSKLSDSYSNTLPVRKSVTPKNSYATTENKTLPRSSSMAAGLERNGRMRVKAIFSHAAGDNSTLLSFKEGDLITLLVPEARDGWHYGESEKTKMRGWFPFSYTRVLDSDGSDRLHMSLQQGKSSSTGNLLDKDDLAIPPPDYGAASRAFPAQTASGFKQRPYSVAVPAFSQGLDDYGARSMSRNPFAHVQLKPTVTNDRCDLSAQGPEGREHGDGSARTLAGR
inactive: erlotinib 0.033 | [1] 0.089 | [2] 0.012 | [3] -0.008 | [4] 0.018 | [5] 0.017 | [6] 0.014 | [7] -0.063 | [8] -0.101 | [9] -0.016 | IRAK-1-4 Inhibitor I -0.016 | ibrutinib -0.032 | ralimetinib -0.034 | [11] -0.033 | [12] -0.056 | [13] 0.062 | pinometostat 0 | [14] 0.001 | [15] 0.041
active: [10] -0.265

ARL6IP6 (UniProt Q8N6S5)
Sequence of UniProt Q8N6S5 (Q8N6S5 whole entry, looked up): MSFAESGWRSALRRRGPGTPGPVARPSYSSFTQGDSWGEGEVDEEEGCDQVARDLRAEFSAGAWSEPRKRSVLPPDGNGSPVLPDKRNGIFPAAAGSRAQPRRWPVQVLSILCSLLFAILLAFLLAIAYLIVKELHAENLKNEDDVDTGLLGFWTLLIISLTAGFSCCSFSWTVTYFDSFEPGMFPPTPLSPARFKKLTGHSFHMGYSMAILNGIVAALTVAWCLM
active: ralimetinib 0.413
inactive: erlotinib 0.064 | [1] 0.116 | [2] -0.102 | [3] 0.034 | [4] -0.006 | [5] 0.001 | [6] 0.201 | [7] -0.087 | [8] 0.01 | [9] -0.036 | IRAK-1-4 Inhibitor I 0.12 | ibrutinib 0.056 | [10] 0.168 | [11] 0 | [12] -0.049 | [13] -0.199 | pinometostat 0.069 | [14] -0.014 | [15] 0.02

ADH5 (UniProt P11766)
Sequence of UniProt P11766 (P11766 whole entry, looked up): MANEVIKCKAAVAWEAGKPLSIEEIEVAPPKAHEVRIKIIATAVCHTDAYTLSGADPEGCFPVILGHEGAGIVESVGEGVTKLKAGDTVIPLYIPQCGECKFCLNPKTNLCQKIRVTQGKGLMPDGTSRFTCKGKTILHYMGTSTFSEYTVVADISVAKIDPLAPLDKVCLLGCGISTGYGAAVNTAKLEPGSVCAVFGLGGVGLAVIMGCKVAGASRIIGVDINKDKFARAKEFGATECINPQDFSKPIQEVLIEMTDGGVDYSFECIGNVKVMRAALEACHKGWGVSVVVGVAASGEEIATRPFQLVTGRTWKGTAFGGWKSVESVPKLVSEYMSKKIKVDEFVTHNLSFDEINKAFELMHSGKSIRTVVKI
inactive: erlotinib -0.012 | [1] 0.034 | [2] 0.05 | [3] -0.016 | [4] 0.001 | [5] 0.007 | [6] -0.039 | [7] 0.002 | [8] 0.004 | [9] 0.037 | IRAK-1-4 Inhibitor I 0.038 | ibrutinib 0.011 | [10] 0.014 | ralimetinib -0.097 | [11] -0.02 | [12] 0.05 | [13] -0.041 | pinometostat -0.05 | [14] 0.01 | [15] 0.019

ARL1 (UniProt P40616)
Sequence of UniProt P40616 (P40616 whole entry, looked up): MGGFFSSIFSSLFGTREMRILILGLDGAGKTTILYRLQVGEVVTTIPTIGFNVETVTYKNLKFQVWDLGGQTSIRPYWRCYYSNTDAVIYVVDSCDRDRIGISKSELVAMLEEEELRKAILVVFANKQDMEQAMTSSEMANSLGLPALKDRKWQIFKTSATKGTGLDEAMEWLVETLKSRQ
inactive: erlotinib 0.049 | [1] 0.063 | [2] 0.072 | [3] -0.091 | [4] 0.027 | [5] -0.028 | [6] 0.13 | [7] 0.084 | [8] -0.076 | [9] 0.055 | IRAK-1-4 Inhibitor I 0.007 | ibrutinib -0.031 | [10] -0.06 | ralimetinib 0.029 | [11] -0.09 | [12] 0.044 | [13] -0.049 | pinometostat -0.039 | [14] -0.065 | [15] 0.066

ALG5 (UniProt Q9Y673)
Sequence of UniProt Q9Y673 (Q9Y673 whole entry, looked up): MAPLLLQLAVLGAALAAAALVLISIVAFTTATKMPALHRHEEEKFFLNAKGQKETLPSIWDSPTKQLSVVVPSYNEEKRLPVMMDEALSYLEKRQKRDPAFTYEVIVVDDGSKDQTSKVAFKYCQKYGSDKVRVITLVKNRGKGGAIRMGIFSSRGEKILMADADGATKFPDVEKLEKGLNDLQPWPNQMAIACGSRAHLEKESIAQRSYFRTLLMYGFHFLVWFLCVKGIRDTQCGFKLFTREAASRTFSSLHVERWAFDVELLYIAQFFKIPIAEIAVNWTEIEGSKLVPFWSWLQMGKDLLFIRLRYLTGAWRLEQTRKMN
active: [10] -0.281
inactive: erlotinib -0.008 | [1] 0.014 | [2] 0.071 | [3] 0.008 | [4] 0.023 | [5] 0.003 | [6] 0.009 | [7] 0.048 | [8] -0.026 | [9] -0.007 | IRAK-1-4 Inhibitor I 0.026 | ibrutinib -0.043 | ralimetinib 0.009 | [11] -0.009 | [12] -0.004 | [13] 0 | pinometostat -0.002 | [14] -0.057 | [15] 0.07

ARFGAP1 (UniProt Q8N6T3)
Sequence of UniProt Q8N6T3 (Q8N6T3 whole entry, looked up): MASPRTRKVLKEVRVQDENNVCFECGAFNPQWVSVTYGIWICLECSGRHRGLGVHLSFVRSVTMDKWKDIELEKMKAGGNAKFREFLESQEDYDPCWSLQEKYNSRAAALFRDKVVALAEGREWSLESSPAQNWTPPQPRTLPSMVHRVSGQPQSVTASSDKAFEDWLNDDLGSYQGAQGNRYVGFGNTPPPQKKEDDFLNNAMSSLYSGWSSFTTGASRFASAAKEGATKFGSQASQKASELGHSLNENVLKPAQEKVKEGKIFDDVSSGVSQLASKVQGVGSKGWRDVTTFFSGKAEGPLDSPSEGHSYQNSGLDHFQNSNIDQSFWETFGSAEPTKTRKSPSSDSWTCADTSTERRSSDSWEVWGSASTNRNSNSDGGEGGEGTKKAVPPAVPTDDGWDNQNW
inactive: erlotinib -0.017 | [1] 0.131 | [2] 0.086 | [3] -0.072 | [4] -0.017 | [5] -0.018 | [6] -0.069 | [7] 0.035 | [8] -0.037 | [9] 0.001 | IRAK-1-4 Inhibitor I -0.008 | ibrutinib 0.005 | [10] -0.013 | ralimetinib 0.07 | [11] -0.012 | [12] -0.11 | [13] -0.017 | pinometostat -0.027 | [14] 0.02 | [15] 0.002
